These results are taken from the supplement of paper PMC8728848.

What all share (assay): glycan array binding signal (z-score within array); higher = stronger binding
Common to all, as to settings: glycan notation: IUPAC condensed, linker removed

Test [1] concerns the target Glc(a1-4)Glc. A digest of the protocol:
(§1)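 Glycan array binding is given as a within-array Z-score, which can be read as non-binding when negative. The arrays, 3228 of them, came from the Consortium for Functional Glycomics database and were retained only where the protein sequence was available. Z-scores were averaged across arrays of the same protein sequence at different concentrations or buffers and across linkers.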

The target of test [2] is Glc(a1-6)Glc(a1-6)Glc. A digest of the protocol:
as §1

Test [3] deals with GlcNAc(b1-2)[GlcNAc(b1-4)]Man(a1-3)[GlcNAc(b1-4)][GlcNAc(b1-2)[GlcNAc(b1-6)]Man(a1-6)]Man(b1-4)GlcNAc(b1-4)GlcNAc. A digest of the protocol:
as §1

Test [4] addresses GlcNAc(b1-3)Gal(b1-4)GlcNAc(b1-3)Gal(b1-4)GlcNAc(b1-2)Man(a1-3)[GlcNAc(b1-3)Gal(b1-4)GlcNAc(b1-3)Gal(b1-4)GlcNAc(b1-2)Man(a1-6)]Man(b1-4)GlcNAc(b1-4)[Fuc(a1-6)]GlcNAc. Put shortly: as §1
Test [5] concerns the target GlcNAc(b1-3)Gal(b1-4)GlcNAc(b1-6)[Gal(b1-3)]GalNAc. Put shortly:
as §1

Test [6] deals with GlcNAc(b1-3)Man. Put shortly: as §1
Test [7] concerns the target GlcNAc(b1-4)[GlcNAc(b1-6)]GalNAc. A digest of the protocol: as §1
For test [8], the target named is Kdn(a2-3)Gal(b1-4)Glc. Put shortly: as §1
For test [9], the target named is Man(a1-2)Man(a1-3)[Man(a1-2)Man(a1-6)]Man. A digest of the protocol:
as §1

Test [10] concerns the target Man(a1-3)[Man(a1-6)]Man. A digest of the protocol: as §1
The target of test [11] is Neu5Ac(a2-3)Gal(b1-3)GlcNAc(b1-3)GalNAc. Put shortly:
as §1

In test [12] the target is Neu5Ac(a2-6)Gal(b1-4)GlcNAc(b1-2)Man(a1-3)Man(b1-4)GlcNAc(b1-4)GlcNAc. A digest of the protocol:
as §1

In test [13] the target is Neu5Ac(a2-6)Gal(b1-4)GlcNAc(b1-2)Man(a1-3)[Neu5Ac(a2-6)Gal(b1-4)GlcNAc(b1-2)Man(a1-6)]Man(b1-4)GlcNAc(b1-4)GlcNAc. Put shortly:
as §1

The target of test [14] is Neu5Ac(a2-8)Neu5Ac(a2-3)Gal(b1-3)GalNAc(b1-4)[Neu5Ac(a2-8)Neu5Ac(a2-3)]Gal(b1-4)Glc. A digest of the protocol:
as §1

In test [15] the target is Neu5Ac(a2-8)Neu5Ac(a2-3)[Gal(b1-3)GalNAc(b1-4)]Gal(b1-4)Glc. Put shortly:
as §1

Test [16] has as its target Neu5Gc(a2-3)Gal(b1-4)Glc. Put shortly: as §1

The full list was thinned out, with the strongest signals kept by preference.

B1: OS9 (Arabidopsis thaliana) (protein)
chain: MRGSHHHHHHGMASMTGGQQMGRDLYDDDDKSRLQIFPAHLVGTFSRNNREPKYKIEFLPEDSPFHPGDNLESMVMLDKHGNRFLCYLPKEEKATSGWTSSQQNISTVMMETQQLVKLKTPDELLQPLSEKCLFRQEGWWSYEFCHQKYVRQLHVEDENKIVQEFFLGTFDPEATAAFNQTVSDASTDASQRYHSHVYTNGTTCDLTGSPREVEVRFVCAETRAMVTSITELSTCKYALTVQCPTLCKHPLFQLEKPVSHTIHCNAIPVEEDATRNKEEQAVDESPKMIADS
On to B1, for which the “glycan array binding signal (z-score)” value in test [1] was 1.98; in [2] it was -0.542; in test [3], 0.258; in [4], -0.144; in test [5], 0.094; in test [6], 0.127. Moreover, the “glycan array binding signal (z-score)” value in test [7] was -0.3; in test [8] it was 0.473; in test [9] it was 0.462; in test [10], -0.078; in test [11], 0.474; in test [12], 6.74. In addition, the “glycan array binding signal (z-score)” value is -0.5 in [13], -0.384 in test [14], 1.47 in [15] and -1.01 in test [16].
